The source of these data is PubChem BioAssay (Tox21).

Values without a mark were called inactive. Inconclusive results are not listed. Calls of active or inactive are those of the source. The call rests on the fitted dose curve; in most records, active means well fitted curve in the direction sought with a large enough effect in the repeat runs; inconclusive means weak or mixed curves; inactive means no such curve, though single readings can be large; an effect the other way counts as inactive or inconclusive. Positions of bridges follow the written chain, without caps; N, C: chain ends. Non-standard residues stand in square brackets, D forms with d. Residues, ends and D or L forms follow the SMILES beside them. *: point of attachment. X1 = CC[C@@H](C)[C@@H](N)C1=N[C@H](C(=O)*)CS1; d(aIle) = CC[C@H](C)[C@@H](N)C(=O)O; dOrn = NCCC[C@@H](N)C(=O)O

Assay [1] is described as follows: Caspase-3/7 induction in CHO-K1 cells by small molecules, qHTS assay (AID 1346980). Further: on the % scale 0 is the no-effect control and ±100 the full control effect; nearly all actives have a fitted effect of over 15% in size. Put shortly: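 Wild-type cells were seeded at 1,500 per well and settled 5 hr at 37 C, 5% CO2, then exposed to DMSO-dissolved compounds for 17 hr. Caspase-Glo 3/7 reagent was added, and luminescence was read after 30min at room temperature.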
Assay [2] deals with Nuclear receptor subfamily 1 group I member 2 (Homo sapiens) (UniProt O75469). Briefly: Human pregnane X receptor (PXR) small molecule agonists, qHTS assay (AID 1346982). Further: nearly all actives have a fitted effect of over 35% in size. Further: potency means the concentration at half of the fitted maximal effect. On activation: on the % scale 0 is the no-effect control and ±100 the full control effect. Put shortly:
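Luciferase signal from ONE-Glo (30 min, room temperature) measured activation of hPXR-driven CYP3A4 reporter expression in PXR-Luc HepG2 cells treated with compounds for 24 hr at 37 C.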
On the technique in general: qHTS replaces the single test concentration by a dilution series.

Assay [3] has as its target Cytochrome P450 2C19 (Homo sapiens) (UniProt P33261). The experiment in a line: Cytochrome P450 Family 2 Subfamily C Member 19 (CYP2C19) small molecule antagonists: luciferase reporter qHTS assay (AID 1671197). Further: potency means the concentration at half of the fitted maximal effect; nearly all actives have a fitted effect of over 65% in size. The method in brief:
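Compounds were tested on CYP2C19 activity via proluciferin conversion to luciferin. The 37C, 1 h reaction followed NADPH addition; detection reagent stopped it.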
Background: A reporter such as luciferase makes a cellular process visible.

In assay [4] the target is Voltage-gated inwardly rectifying potassium channel KCNH2 (Homo sapiens) (UniProt Q12809). Briefly: Human Ether-a-go-go-Related Gene (hERG) channel small molecule antagonists: fluorescence cell-based qHTS assay (AID 1671200). Further: nearly all actives have a fitted effect of over 50% in size. Further: potency means the concentration at half of the fitted maximal effect. Put shortly:
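hERG-U2OS cells plated overnight at 37 C, loaded with FluxOR II dye 1 h at RT in dark; after 10 min, thallium stimulus added. Fluorescence (480/540 nm) read kinetically for 2 min at 1 s intervals.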
In general terms: Block of hERG is tested as a sign of cardiac risk.

Assay [5] concerns the target Cytochrome P450 3A4 (Homo sapiens) (UniProt P08684). The experiment in a line: Cytochrome P450 Family 3 Subfamily A Member 4 (CYP3A4) small molecule antagonists: luciferase reporter qHTS assay (AID 1671201). Further: nearly all actives have a fitted effect of over 50% in size. Further: potency means the concentration at half of the fitted maximal effect. The method in brief:
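P450-Glo CYP3A4 luminescent assay: compounds preincubated 10 min at room temperature with enzyme and proluciferin substrate, NADPH regeneration added, 1 h room-temperature reaction, stopped with luciferin detection reagent; luminescence read after 20 min. Ketoconazole positive control.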

Assay [6] addresses Nuclear receptor subfamily 1 group I member 2 (Rattus norvegicus) (UniProt Q9R1A7). Briefly: Rat pregnane X receptor (rPXR) activation by small molecules, qHTS assay (AID 1346983). Further: on the % scale 0 is the no-effect control and ±100 the full control effect; nearly all actives have a fitted effect of over 20% in size. The following applies: rPXR luciferase reporter cells, One-Glo luminescence, 24 h; max activation: hits give high values. Put shortly: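 Cell-based rPXR luciferase reporter assay, 2,000 cells per well, rested 5hr at 37 C before compound addition in DMSO, then 24 hr at 37 C. One-Glo reagent was added and luminescence read after 30 min at room temperature.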

For assay [7], the target named is Nuclear receptor subfamily 1 group I member 2 (Homo sapiens) (UniProt O75469). Briefly: CYP3A4 induction through human pregnane X receptor (PXR) by small molecules, qHTS assay (AID 1346984). Further: nearly all actives have a fitted effect of over 40% in size. Further: potency means the concentration at half of the fitted maximal effect. On activation: on the % scale 0 is the no-effect control and ±100 the full control effect. The method in brief:
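Luminescence readout: luciferase signal after One-Glo (30 min, room temperature), following 3 h at 37C with 3uM final Luciferin-IPA P450 substrate. Cells were DPX-2 (HepG2, PXR/CYP3A4-luc co-transfected) dosed for 24 h.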

The target is the same in assay [8]. Briefly: Human pregnane X receptor (PXR) activation by small molecules, qHTS assay (AID 1346985). Further: nearly all actives have a fitted effect of over 40% in size. Further: potency means the concentration at half of the fitted maximal effect. On activation: on the % scale 0 is the no-effect control and ±100 the full control effect. The method in brief:
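DPX-2 cells (HepG2 co-transfected with a PXR response element and a CYP3A4-promoter luciferase construct) were seeded at 2,000 per well, rested 5 hr at 37C, then exposed to DMSO-dissolved compounds for 24 hr. Activation was read as luciferase luminescence.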

In assay [9] the target is Cytochrome P450 2D6 (Homo sapiens) (UniProt P10635). Briefly: Cytochrome P450 Family 2 Subfamily D Member 6 (CYP2D6) small molecule antagonists: luciferase reporter qHTS assay (AID 1671196). Further: nearly all actives have a fitted effect of over 50% in size. Further: potency means the concentration at half of the fitted maximal effect. The method in brief: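 Read-out is luminescence from luciferin formed by CYP2D6 turnover of a proluciferin substrate, recorded as relative luminescence units. Reactions ran 1 h at room temperature after NADPH regeneration solution was added.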
Sequence of Cytochrome P450 2D6 (Homo sapiens) (P10635 whole entry, looked up): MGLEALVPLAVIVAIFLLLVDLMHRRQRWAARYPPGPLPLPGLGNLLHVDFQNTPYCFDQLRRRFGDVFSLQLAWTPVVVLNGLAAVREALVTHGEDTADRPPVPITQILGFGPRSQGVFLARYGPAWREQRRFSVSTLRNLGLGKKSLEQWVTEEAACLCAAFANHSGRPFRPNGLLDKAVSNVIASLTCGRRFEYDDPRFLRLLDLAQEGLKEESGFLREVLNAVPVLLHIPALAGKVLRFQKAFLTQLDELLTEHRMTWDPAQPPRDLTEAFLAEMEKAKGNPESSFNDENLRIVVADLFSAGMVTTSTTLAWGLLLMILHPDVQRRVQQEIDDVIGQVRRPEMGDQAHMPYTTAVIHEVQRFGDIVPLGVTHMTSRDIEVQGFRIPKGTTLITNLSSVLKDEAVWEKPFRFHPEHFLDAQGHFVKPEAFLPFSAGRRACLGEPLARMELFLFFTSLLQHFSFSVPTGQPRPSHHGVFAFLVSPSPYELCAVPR

Assay [10] deals with Cytochrome P450 1A2 (Homo sapiens) (UniProt P05177). Briefly: Cytochrome P450 Family 1 Subfamily A Member 2 (CYP1A2) small molecule antagonists: luciferase reporter qHTS assay (AID 1671199). Further: nearly all actives have a fitted effect of over 50% in size. Further: potency means the concentration at half of the fitted maximal effect. The method in brief:
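P450-Glo CYP1A2, 1536-well qHTS: enzyme/proluciferin substrate + cpd (DMSO), 10 min RT; NADPH regen, 1 h RT; detection reagent, 20 min; luminescence, RLU.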

Assay [11] can be described thus: Caspase-3/7 induction in HepG2 cells by small molecules, qHTS cell viability counter screen (AID 1346981). Further: nearly all actives have a fitted effect of over 30% in size. Further: potency means the concentration at half of the fitted maximal effect. Put shortly: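 HepG2, WT, 2,000 cells/well; 5 hr pre-incubation 37 C/5% CO2; compound pin-transferred from DMSO; 16 hr exposure; CellTiter-Fluor, 1 hr; fluorescence read.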
For assay [12], the target named is Cytochrome P450 2C9 (Homo sapiens) (UniProt P11712). Briefly: Cytochrome P450 Family 2 Subfamily C Member 9 (CYP2C9) small molecule antagonists: luciferase reporter qHTS assay (AID 1671198). Further: nearly all actives have a fitted effect of over 50% in size. Further: potency means the concentration at half of the fitted maximal effect. Put shortly: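 CYP2C9 activity was measured with a P450-Glo proluciferin substrate. Enzyme–substrate mix was held with compound for 10 min at room temperature, then NADPH regeneration solution was added for 1 h at 37C. Luciferin product was read as luminescence.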
Sequence of Cytochrome P450 2C9 (Homo sapiens) (P11712 whole entry, looked up): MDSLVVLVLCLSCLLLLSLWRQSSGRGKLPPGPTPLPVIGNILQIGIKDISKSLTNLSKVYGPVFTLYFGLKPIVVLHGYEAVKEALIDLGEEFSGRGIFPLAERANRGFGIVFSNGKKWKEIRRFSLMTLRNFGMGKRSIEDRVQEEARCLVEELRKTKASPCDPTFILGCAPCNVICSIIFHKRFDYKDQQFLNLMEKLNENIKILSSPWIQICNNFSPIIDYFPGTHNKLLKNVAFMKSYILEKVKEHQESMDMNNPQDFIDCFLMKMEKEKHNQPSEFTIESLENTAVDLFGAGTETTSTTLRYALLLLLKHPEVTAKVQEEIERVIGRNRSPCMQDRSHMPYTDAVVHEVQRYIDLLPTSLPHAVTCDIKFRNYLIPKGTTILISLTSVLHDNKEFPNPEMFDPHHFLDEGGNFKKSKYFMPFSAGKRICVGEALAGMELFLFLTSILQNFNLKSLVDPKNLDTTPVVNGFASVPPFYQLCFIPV

Sequence of Voltage-gated inwardly rectifying potassium channel KCNH2 (Homo sapiens) (Q12809 whole entry, looked up): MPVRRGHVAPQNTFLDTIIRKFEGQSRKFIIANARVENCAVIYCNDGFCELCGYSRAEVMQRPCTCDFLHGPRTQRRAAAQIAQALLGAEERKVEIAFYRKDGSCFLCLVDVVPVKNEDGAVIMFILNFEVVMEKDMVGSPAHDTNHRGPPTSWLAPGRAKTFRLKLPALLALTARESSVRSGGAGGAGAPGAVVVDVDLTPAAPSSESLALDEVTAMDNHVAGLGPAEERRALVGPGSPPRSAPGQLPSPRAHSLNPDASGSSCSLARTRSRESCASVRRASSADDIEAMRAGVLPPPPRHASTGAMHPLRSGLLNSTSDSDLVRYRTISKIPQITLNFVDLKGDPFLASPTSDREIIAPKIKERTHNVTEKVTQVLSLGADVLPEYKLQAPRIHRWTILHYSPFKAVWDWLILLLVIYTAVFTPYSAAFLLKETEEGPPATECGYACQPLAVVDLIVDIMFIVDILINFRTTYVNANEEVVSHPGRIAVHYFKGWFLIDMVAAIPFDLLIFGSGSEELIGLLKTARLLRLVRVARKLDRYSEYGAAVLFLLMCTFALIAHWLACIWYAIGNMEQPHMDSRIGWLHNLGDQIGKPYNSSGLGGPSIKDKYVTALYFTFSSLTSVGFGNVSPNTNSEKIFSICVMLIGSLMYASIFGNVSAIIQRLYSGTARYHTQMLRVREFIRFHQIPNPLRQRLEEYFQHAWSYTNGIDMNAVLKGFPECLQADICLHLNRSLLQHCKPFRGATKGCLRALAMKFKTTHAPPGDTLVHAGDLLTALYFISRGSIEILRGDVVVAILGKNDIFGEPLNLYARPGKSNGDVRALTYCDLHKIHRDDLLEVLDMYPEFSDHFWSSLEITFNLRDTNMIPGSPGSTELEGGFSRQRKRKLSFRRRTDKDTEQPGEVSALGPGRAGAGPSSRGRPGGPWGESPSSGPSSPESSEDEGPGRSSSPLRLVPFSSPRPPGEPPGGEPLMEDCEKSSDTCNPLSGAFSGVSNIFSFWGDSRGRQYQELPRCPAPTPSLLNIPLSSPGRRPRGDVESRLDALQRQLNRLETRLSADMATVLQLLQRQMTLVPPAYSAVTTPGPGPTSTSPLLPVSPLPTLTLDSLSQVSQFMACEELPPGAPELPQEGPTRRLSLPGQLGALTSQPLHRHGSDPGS
Sequence of Nuclear receptor subfamily 1 group I member 2 (Homo sapiens) (O75469 whole entry, looked up): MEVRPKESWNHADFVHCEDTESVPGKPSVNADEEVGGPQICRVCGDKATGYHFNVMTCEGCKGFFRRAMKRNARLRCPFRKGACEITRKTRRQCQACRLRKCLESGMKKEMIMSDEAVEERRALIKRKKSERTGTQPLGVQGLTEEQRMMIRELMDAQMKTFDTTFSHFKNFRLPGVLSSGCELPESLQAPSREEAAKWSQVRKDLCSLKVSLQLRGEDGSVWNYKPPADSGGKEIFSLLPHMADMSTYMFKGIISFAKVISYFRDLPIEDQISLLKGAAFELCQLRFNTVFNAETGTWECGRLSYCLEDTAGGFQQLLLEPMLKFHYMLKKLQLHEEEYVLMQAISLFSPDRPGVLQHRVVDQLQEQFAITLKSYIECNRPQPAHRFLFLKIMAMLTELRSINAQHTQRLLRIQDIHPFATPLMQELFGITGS
Sequence of Cytochrome P450 1A2 (Homo sapiens) (P05177 whole entry, looked up): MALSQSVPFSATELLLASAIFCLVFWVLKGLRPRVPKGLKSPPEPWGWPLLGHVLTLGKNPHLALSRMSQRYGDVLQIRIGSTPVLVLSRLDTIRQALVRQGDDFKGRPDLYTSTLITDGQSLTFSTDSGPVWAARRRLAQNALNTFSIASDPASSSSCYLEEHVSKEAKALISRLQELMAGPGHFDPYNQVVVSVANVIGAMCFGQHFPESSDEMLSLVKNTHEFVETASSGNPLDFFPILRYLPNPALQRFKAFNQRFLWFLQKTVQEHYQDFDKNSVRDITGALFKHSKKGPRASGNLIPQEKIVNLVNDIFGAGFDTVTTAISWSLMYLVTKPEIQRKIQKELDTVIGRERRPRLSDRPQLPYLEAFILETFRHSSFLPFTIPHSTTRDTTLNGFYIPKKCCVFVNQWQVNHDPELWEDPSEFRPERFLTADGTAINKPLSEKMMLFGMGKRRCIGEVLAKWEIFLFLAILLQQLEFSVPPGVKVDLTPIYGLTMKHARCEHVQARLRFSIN
Sequence of Cytochrome P450 2C19 (Homo sapiens) (P33261 whole entry, looked up): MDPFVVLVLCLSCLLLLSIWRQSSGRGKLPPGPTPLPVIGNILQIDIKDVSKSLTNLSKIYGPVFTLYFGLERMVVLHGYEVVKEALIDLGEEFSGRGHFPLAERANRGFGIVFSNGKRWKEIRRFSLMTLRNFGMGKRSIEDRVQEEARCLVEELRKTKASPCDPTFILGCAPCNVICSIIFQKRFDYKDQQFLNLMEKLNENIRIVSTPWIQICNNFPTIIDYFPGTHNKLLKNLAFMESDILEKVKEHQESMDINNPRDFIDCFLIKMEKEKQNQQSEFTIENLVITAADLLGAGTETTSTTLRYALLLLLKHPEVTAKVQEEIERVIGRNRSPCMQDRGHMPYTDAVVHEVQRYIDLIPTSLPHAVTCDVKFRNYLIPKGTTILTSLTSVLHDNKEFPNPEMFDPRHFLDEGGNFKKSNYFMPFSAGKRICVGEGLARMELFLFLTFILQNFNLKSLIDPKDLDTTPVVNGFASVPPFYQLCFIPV
Sequence of Nuclear receptor subfamily 1 group I member 2 (Rattus norvegicus) (Q9R1A7 whole entry, looked up): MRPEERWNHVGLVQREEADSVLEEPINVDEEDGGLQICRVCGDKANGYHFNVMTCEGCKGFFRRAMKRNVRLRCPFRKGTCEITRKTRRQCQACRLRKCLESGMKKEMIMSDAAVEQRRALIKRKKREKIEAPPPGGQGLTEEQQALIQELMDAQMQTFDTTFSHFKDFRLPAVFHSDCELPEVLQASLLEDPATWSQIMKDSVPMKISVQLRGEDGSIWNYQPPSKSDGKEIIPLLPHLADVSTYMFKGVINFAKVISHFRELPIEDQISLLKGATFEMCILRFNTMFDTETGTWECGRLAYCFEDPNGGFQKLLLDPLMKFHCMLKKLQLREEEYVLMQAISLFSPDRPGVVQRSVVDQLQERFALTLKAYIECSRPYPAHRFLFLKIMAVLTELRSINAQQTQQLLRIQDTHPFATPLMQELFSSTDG
Sequence of Cytochrome P450 3A4 (Homo sapiens) (P08684 whole entry, looked up): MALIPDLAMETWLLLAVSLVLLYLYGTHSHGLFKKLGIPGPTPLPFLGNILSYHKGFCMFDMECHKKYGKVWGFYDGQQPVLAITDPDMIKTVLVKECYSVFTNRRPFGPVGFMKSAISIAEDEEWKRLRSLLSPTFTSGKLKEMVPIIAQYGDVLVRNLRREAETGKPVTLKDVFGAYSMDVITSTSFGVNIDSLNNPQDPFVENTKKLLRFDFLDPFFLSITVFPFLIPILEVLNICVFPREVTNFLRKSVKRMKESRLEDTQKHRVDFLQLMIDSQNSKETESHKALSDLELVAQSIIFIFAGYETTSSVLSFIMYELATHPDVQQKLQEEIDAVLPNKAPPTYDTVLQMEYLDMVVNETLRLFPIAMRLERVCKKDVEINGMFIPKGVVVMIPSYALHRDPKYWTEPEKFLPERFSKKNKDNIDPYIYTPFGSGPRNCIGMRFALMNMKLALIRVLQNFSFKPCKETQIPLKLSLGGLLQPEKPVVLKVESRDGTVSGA

Take `COc1ccc(OC)c(N=Nc2c(O)ccc3ccccc23)c1`: the Potency result in assay [1] and in assay [4] was “inactive” each time. Besides, the figures for the Potency in [2], in [3] and in [5] were 9.69 µM (active), 10 µM (active) and 2.83 µM (active), respectively.

`Cc1ncc(C[n+]2csc(CCO)c2C)c(N)n1`: the max activation in [6] is -0.76%.

Consider `NC(=O)[C@H]1O[C@@H](O)[C@H](O)[C@@H](O)[C@@H]1O`, for which the max activation in assay [6] was -0.18%. The Potency entry in assay [7] and in assay [8] was “inactive” throughout.

As to `Cc1c(Cl)c(=O)oc2cc(O)ccc12`, the Potency result in [1], in assay [9] and in [5] was “inactive” in each case. Moreover, the Potency in [10] is 17.8 µM (active).

Regarding `CC1=C(/C=C/C(C)=C/C=C/C(C)=C\C(=O)O)C(C)(C)CCC1`, the Potency result in [11] is “inactive”. The Potency in assay [2] was 34.5 µM (active); in assay [3], 40 µM (active); in [12] it was 40 µM (active); in [5], 22.5 µM (active).

With `O=C(O)c1ccccn1`, the max activation in assay [6] was -2.98%.

Take `CCN1\C(=C/C=C/C=C/c2sc3ccccc3[n+]2CC)Sc2ccccc21`: the max activation in assay [6] is -28.2%. In [7], the Potency result was “inactive”.

For the compound `Nc1c(Br)cc([N+](=O)[O-])cc1Br`, the Potency result in assay [1], in [9], in [12] and in [5] was “inactive” throughout. Moreover, the Potency in assay [3] is 79.6 µM (active).

Regarding `C=CCc1cc(S(=O)(=O)c2ccc(O)c(CC=C)c2)ccc1O`, the Potency entry in assay [1] and in [4] was “inactive” each time. In addition, the Potency was 6.33 µM (active) in assay [9], 2.24 µM (active) in [3], 0.502 µM (active) in assay [12] and 28.3 µM (active) in assay [5].

For the compound `O=C(NCc1ncc(C(F)(F)F)cc1Cl)c1c(Cl)cccc1Cl`, the Potency entry in [11], in assay [12] and in [4] was “inactive” each time. Besides, the Potency in [2] was 1.22 µM (active); in assay [9], 2.83 µM (active); in [3], 20 µM (active); in assay [10], 31.7 µM (active); in assay [5], 8.94 µM (active).

Turning to `CN[C@H]1CC[C@@H](c2ccc(Cl)c(Cl)c2)c2ccc(S(N)(=O)=O)cc21`, the Potency in assay [11] was 61.1 µM (active); in assay [9], 1.42 µM (active); in assay [3], 50.2 µM (active); in [4], 9.77 µM (active); in assay [5] it was 28.3 µM (active). The Potency entry in assay [2] and in assay [10] was “inactive” throughout.

Consider `c1ccc(-n2cnnn2)cc1`, for which the max activation in assay [6] is -5.33%. Further, the Potency entry in assay [7] and in assay [8] was “inactive” throughout.

For `CC(C)CCC[C@@H](C)[C@H]1CC[C@H]2[C@@H]3CC[C@@H]4C[C@H](O)CC[C@]4(C)[C@H]3CC[C@]12C`, the max activation in assay [6] was -7.28%. Also, the Potency entry in assay [7] and in assay [8] was “inactive” in each case.

With `OCC1(CO)COC(C(Cl)(Cl)Cl)OC1`, the max activation in [6] is -2.81%. The Potency result in assay [7] and in [8] was “inactive” each time.

With `CN1C(C(=O)Nc2ccccn2)C(=O)c2sc(Cl)cc2S1(=O)=O` (stereo not drawn), the max activation in assay [6] is -4.75%. The Potency entry in [7] and in [8] was “inactive” throughout.

Turning to `CC(C)(O/N=C(\C(=O)N[C@@H]1C(=O)N2C(C(=O)[O-])=C(C[n+]3ccccc3)CS[C@H]12)c1csc(N)n1)C(=O)O`, the max activation in assay [6] was 0.831%. Moreover, the Potency entry in assay [7] and in assay [8] was “inactive” each time.

For `CC[C@@H](C)[C@@H](N)C1=N[C@H](C(=O)N[C@@H](CC(C)C)C(=O)N[C@@H](CCC(=O)O)C(=O)N[C@@H](C(=O)N[C@@H]2CCCCNC(=O)[C@@H](CC(N)=O)NC(=O)[C@@H](CC(=O)O)NC(=O)[C@@H](Cc3cnc[nH]3)NC(=O)[C@@H](Cc3ccccc3)NC(=O)[C@@H]([C@H](C)CC)NC(=O)[C@@H](CCCN)NC2=O)[C@@H](C)CC)CS1` (X1-LE[d(aIle)][dK][dOrn][dI][dF][dH][dD][dN]; lactam 4-C), the max activation in assay [6] is -0.877%. The Potency entry in [7] and in [8] was “inactive” each time.

`CO[C@H](C(=O)[C@@H](O)[C@@H](C)O)C1Cc2cc3cc(O[C@H]4C[C@@H](O[C@H]5C[C@@H](O)[C@H](O)[C@@H](C)O5)[C@@H](O)[C@@H](C)O4)c(C)c(O)c3c(O)c2C(=O)[C@H]1O[C@H]1C[C@@H](O[C@H]2C[C@@H](O[C@H]3C[C@](C)(O)[C@H](O)[C@@H](C)O3)[C@H](O)[C@@H](C)O2)[C@H](O)[C@@H](C)O1` (stereo partly drawn): in assay [6], the max activation is -17.7%. Also, the Potency result in assay [7] and in [8] was “inactive” each time.

For `CCCCCCCCCCCCCCCCCCOCC(COP(=O)([O-])OCC[N+](C)(C)C)OC` (stereo not drawn), the max activation in assay [6] was -1.53%. For the same compound, the Potency entry in [7] and in [8] was “inactive” each time.

On to `CC(C)(COP(=O)(O)OP(=O)(O)OC[C@H]1O[C@@H](n2cnc3c(N)ncnc32)[C@H](O)[C@@H]1OP(=O)(O)O)C(O)C(=O)NCCC(=O)NCCS` (stereo partly drawn), for which the max activation in assay [6] was 0.513%. Moreover, the Potency result in [7] and in assay [8] was “inactive” in each case.

On to `CO/N=C(\C(=O)N[C@@H]1C(=O)N2C(C(=O)O)=C(CSc3cnns3)CS[C@H]12)c1csc(N)n1`, for which, in assay [6], the max activation was -0.96%. For the same compound, the Potency result in [7] and in assay [8] was “inactive” throughout.

In the case of `C=CC1=C(C(=O)O)N2C(=O)[C@@H](NC(=O)/C(=N\O)c3csc(N)n3)[C@H]2SC1` (stereo in doubt), the max activation in [6] is -3.55%. The Potency entry in [7] and in [8] was “inactive” throughout.

`O=C1CCC(c2ccccc2)(C2CCN(Cc3ccccc3)CC2)C(=O)N1` (stereo not drawn): in [6], the max activation was 4.99%. The figures for the Potency in [7] and in assay [8] were 14.1 µM (active) and 5.62 µM (active), respectively.
